# Active and inactive are the calls of the source. Cut-off read from the data, not from the text of the source, unless noted: active = inhibition above about 30%; inactive = the rest.
# Biological target: Nuclear receptor coactivator 3 (Homo sapiens) (UniProt Q9Y6Q9)
# Experiment: NCOA3 GAL4-fusion reporter inhibition – cell-based, luminescence, quadruplicate, confirmation (AID 588792;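 active = mean inhibition over 43.08%, the solvent-only control mean plus 3 SD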;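 note: 0% = DMSO treated cells and 100% = gossypol at 36 µM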)
# Details: HEK293 GAL4-SRC3 luciferase reporter, at 3.6 µM, hits give high values
# Chain of Nuclear receptor coactivator 3 (Homo sapiens) (Q9Y6Q9 whole entry, looked up, the tested form may be a part): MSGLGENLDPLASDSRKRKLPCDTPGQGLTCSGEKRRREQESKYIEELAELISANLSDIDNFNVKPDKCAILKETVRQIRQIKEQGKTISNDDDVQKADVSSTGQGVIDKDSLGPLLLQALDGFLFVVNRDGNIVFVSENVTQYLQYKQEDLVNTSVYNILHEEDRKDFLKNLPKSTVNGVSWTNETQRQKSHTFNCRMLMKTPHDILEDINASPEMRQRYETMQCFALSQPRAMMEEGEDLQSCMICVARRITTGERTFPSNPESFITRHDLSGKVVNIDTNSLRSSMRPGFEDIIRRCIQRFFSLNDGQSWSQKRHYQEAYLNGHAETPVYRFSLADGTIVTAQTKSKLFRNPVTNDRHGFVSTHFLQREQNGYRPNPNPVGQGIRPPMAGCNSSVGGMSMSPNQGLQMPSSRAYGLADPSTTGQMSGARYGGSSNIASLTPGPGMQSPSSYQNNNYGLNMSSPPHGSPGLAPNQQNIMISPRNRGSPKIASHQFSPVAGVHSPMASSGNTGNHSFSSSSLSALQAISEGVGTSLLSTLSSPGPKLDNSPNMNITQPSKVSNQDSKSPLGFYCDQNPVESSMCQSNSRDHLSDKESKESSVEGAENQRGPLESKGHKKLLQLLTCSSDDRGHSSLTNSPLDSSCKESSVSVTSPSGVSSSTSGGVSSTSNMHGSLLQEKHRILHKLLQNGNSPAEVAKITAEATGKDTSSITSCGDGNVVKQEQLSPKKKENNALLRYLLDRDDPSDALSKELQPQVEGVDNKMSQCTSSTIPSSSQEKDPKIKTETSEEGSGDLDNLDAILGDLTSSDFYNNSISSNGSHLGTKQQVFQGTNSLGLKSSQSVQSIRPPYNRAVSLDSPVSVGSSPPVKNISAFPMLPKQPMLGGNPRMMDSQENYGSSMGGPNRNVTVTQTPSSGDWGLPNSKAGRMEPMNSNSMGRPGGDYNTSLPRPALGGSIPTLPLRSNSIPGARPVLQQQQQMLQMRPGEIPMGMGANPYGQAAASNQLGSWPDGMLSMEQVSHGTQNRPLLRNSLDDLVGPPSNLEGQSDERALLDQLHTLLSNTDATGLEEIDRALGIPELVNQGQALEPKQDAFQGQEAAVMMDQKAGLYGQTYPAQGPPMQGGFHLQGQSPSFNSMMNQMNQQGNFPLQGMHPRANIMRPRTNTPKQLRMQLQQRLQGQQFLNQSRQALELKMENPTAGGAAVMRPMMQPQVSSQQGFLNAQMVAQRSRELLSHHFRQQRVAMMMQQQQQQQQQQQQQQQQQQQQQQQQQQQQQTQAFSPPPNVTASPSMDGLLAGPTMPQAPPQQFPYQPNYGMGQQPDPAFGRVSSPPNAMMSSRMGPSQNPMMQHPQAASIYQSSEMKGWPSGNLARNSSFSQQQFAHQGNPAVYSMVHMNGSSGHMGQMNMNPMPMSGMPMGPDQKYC
row,SMILES,inhibition
1,CSc1ncccc1C(=O)NCc1nnc2ccccn12,3.35% (inactive)
2,Cc1ccc2c(c1)c(C)cc[n+]2Cc1ccccc1,10.7% (inactive)
3,Cc1ccc(C(=O)C[n+]2cc(-c3ccccc3)n3c2CCCCC3)cc1,6.68% (inactive)
4,Fc1ccc(-c2noc(C3CCN(Cc4cccnc4)CC3)n2)cc1,-4.45% (inactive)
5,Cc1cccc(N2C(=O)c3cccnc3C2=O)c1,3.71% (inactive)
6,O=C(NCCNc1ccc([N+](=O)[O-])cc1C(F)(F)F)c1cccc(F)c1,15.4% (inactive)
7,Nc1ncnc(Sc2ccc(Cl)cc2)c1[N+](=O)[O-],13.4% (inactive)
8,CCOC(=O)N1CCC(NC(=O)C2CCCN(Cc3nc(-c4ccc(CC)cc4)oc3C)C2)CC1 (stereo unspecified),18.7% (inactive)
9,COc1ccc2c(c1)N(C)/C(=C/c1cccc[n+]1C)S2,-6.44% (inactive)
10,C[C@H](NS(=O)(=O)c1ccc(Cl)cc1)C(=O)OCC(=O)NC(=O)Nc1ccc2c(c1)OCCO2,-39.7% (inactive)
11,O=C(NC(=S)NNC(=O)c1cc2ccccc2cc1O)c1ccco1,26.9% (inactive)
12,C#CC(=O)N(c1cc(OC)ccc1OC)C(C(=O)NC1CCCC1)c1cccs1 (stereo unspecified),49.7% (active)
13,O=C(Nc1cc(C(=O)N2CCCC2)ccc1N1CCCC1)c1ccccc1F,27.3% (inactive)
14,c1ccc(Oc2cccc(Oc3ccccc3)n2)cc1,5.37% (inactive)
15,CC1CCCCC12NC(=O)N(CC(=O)N1CCN(Cc3ccc(C#N)cc3)CC1)C2=O (stereo unspecified),-3.89% (inactive)
16,CCOc1ccc(/C=C/C(O)=C2/C(=O)NC3(C)CC2c2ccccc2O3)cc1OC (stereo unspecified),25.5% (inactive)
17,COC(=O)COc1cccc(NC(=O)c2cccs2)c1,-1.66% (inactive)
18,Cc1c(Cl)cccc1NC(=O)CCC(=O)N/N=C/c1ccc[nH]1,13.6% (inactive)
19,CSCc1cc(N(C)c2ccccc2)nc(-c2ccccn2)n1,-19.7% (inactive)
20,CCOC(=O)c1c(C)[nH]c(C)c1C(=O)COC(=O)/C=C/c1cccc(Cl)c1,-3.47% (inactive)
21,CC(C)(Sc1cc(C(C)(C)C)c(O)c(C(C)(C)C)c1)Sc1cc(C(C)(C)C)c(O)c(C(C)(C)C)c1,15.9% (inactive)
22,Cc1ccc(N=Nc2ccc3ccccc3c2O)cc1,30.8% (inactive)
23,Cc1nc(SCC(=O)NCc2ccc3c(c2)OCO3)c(C#N)c2c1CCCC2,-21.9% (inactive)
24,CCOc1ccc(/C=N/OCC(=O)NCc2ccc3c(c2)OCO3)cc1OC,-12.6% (inactive)
25,CCCn1c(C)cc(C(=O)COc2ccc(C)nc2[N+](=O)[O-])c1C,11.3% (inactive)
26,CCN(CC)c1ccc(/C=N/NC(=O)c2ccc3nc[nH]c3c2)c(O)c1,51.3% (active)

# System: transactivating tegument protein VP16 (Human herpesvirus 1), Gal4-VP16 luciferase reporter
# Experiment: repression of VP16-driven luciferase reporter – cell-based, luminescence, high throughput, counter-screen for SRC3 inhibitor project (AID 588794)
# Details: mammalian cells, at 3.6 µM, hits give high values
row,SMILES,inhibition
1,CC(C)COc1ccc(C(=O)Nc2sc3c(c2C(=O)O)CC(C)(C)OC3)cc1,68.5% (active)
2,CCN(CC)S(=O)(=O)c1cc(NC(=O)C(C)OC(=O)c2[nH]c(C)c(C(C)=O)c2C)ccc1C (stereo unspecified),8.36% (inactive)
3,COc1cc(NC(=O)c2cccs2)c(C(=O)OCC(=O)c2cc(C)n(-c3ccc(F)cc3)c2C)cc1OC,2.26% (inactive)
4,O=C(/C=C/c1ccc([N+](=O)[O-])cc1)c1ccccc(=O)c1O,37.5% (active)
5,CCn1cc(C(=O)NCc2ccco2)c(=O)c2cc(S(=O)(=O)N3CCCCCC3)ccc21,23.5% (inactive)
6,CCOC(=O)C1=CCN(S(=O)(=O)c2ccc(C)cc2)C1c1cccc(Cl)c1 (stereo unspecified),6.03% (inactive)
7,CC(=O)Nc1ccc(S(=O)(=O)Oc2ccccc2N2CCCCC2)cc1,0.67% (inactive)
8,CCCC(C(=O)NC(C)(C)C)N(C(=O)c1snc(C(N)=O)c1N)c1ccc2c(c1)OCCO2 (stereo unspecified),2.4% (inactive)
9,COc1ccc(N2CC(C(=O)N/N=C/c3ccccc3)CC2=O)cc1 (stereo unspecified),-0.56% (inactive)
10,CCc1[nH]nc2c1C(C1C=CCCC1)C(C#N)=C(N)O2 (stereo unspecified),21.2% (inactive)
11,CC(=O)c1c(C)[nH]c(C(=O)Nc2ccc(Cl)c(S(=O)(=O)N3CCOCC3)c2)c1C,-16.6% (inactive)
12,CCc1ccc(N2CC(C(=O)N/N=C/c3cc([N+](=O)[O-])ccc3O)CC2=O)cc1 (stereo unspecified),9.04% (inactive)
13,Cc1ccc(Cl)cc1N1CCN(C(c2ccc(C#N)cc2)c2nnnn2C2CCCC2)CC1 (stereo unspecified),22.5% (inactive)
14,Cc1cccc(Oc2sc(C(=O)c3ccccc3)c(N)c2C#N)c1,5.81% (inactive)
15,CSc1ncccc1C(=O)NCc1nnc2ccccn12,-2.69% (inactive)
16,Cc1ccc2c(c1)c(C)cc[n+]2Cc1ccccc1,4.92% (inactive)
17,Cc1ccc(C(=O)C[n+]2cc(-c3ccccc3)n3c2CCCCC3)cc1,22.9% (inactive)
18,Fc1ccc(-c2noc(C3CCN(Cc4cccnc4)CC3)n2)cc1,6.14% (inactive)
19,Cc1cccc(N2C(=O)c3cccnc3C2=O)c1,-4.38% (inactive)
20,O=C(NCCNc1ccc([N+](=O)[O-])cc1C(F)(F)F)c1cccc(F)c1,12.6% (inactive)

row,SMILES,inhibition
1,Nc1ncnc(Sc2ccc(Cl)cc2)c1[N+](=O)[O-],9.09% (inactive)
2,CCOC(=O)N1CCC(NC(=O)C2CCCN(Cc3nc(-c4ccc(CC)cc4)oc3C)C2)CC1 (stereo unspecified),33.9% (active)
3,COc1ccc2c(c1)N(C)/C(=C/c1cccc[n+]1C)S2,37.5% (active)
4,C[C@H](NS(=O)(=O)c1ccc(Cl)cc1)C(=O)OCC(=O)NC(=O)Nc1ccc2c(c1)OCCO2,-25.8% (inactive)
5,O=C(NC(=S)NNC(=O)c1cc2ccccc2cc1O)c1ccco1,61.6% (active)
6,C#CC(=O)N(c1cc(OC)ccc1OC)C(C(=O)NC1CCCC1)c1cccs1 (stereo unspecified),7.33% (inactive)
7,O=C(Nc1cc(C(=O)N2CCCC2)ccc1N1CCCC1)c1ccccc1F,13.1% (inactive)
8,c1ccc(Oc2cccc(Oc3ccccc3)n2)cc1,1.72% (inactive)
9,CC1CCCCC12NC(=O)N(CC(=O)N1CCN(Cc3ccc(C#N)cc3)CC1)C2=O (stereo unspecified),6.63% (inactive)
10,CCOc1ccc(/C=C/C(O)=C2/C(=O)NC3(C)CC2c2ccccc2O3)cc1OC (stereo unspecified),39% (active)
11,COC(=O)COc1cccc(NC(=O)c2cccs2)c1,-12.7% (inactive)
12,Cc1c(Cl)cccc1NC(=O)CCC(=O)N/N=C/c1ccc[nH]1,14.5% (inactive)
13,CSCc1cc(N(C)c2ccccc2)nc(-c2ccccn2)n1,-1.49% (inactive)
14,CCOC(=O)c1c(C)[nH]c(C)c1C(=O)COC(=O)/C=C/c1cccc(Cl)c1,-1.23% (inactive)
15,CC(C)(Sc1cc(C(C)(C)C)c(O)c(C(C)(C)C)c1)Sc1cc(C(C)(C)C)c(O)c(C(C)(C)C)c1,-0.87% (inactive)
16,Cc1ccc(N=Nc2ccc3ccccc3c2O)cc1,17.5% (inactive)
17,Cc1nc(SCC(=O)NCc2ccc3c(c2)OCO3)c(C#N)c2c1CCCC2,-7.85% (inactive)
18,CCOc1ccc(/C=N/OCC(=O)NCc2ccc3c(c2)OCO3)cc1OC,-5.41% (inactive)
19,CCCn1c(C)cc(C(=O)COc2ccc(C)nc2[N+](=O)[O-])c1C,6.56% (inactive)
20,CCN(CC)c1ccc(/C=N/NC(=O)c2ccc3nc[nH]c3c2)c(O)c1,50.6% (active)
